High-throughput results: PubChem, National Center for Advancing Translational Sciences (NCATS)
Only some compounds are listed: those with a hit (about 14% of all), similar ones and a draw of the others.
HCMV inh: human cytomegalovirus inhibition | HFF cells, HCMV-luciferase reporter, 72 h; stronger effect = lower value | activity change, negative = inhibition, % at 57.5 µM | hit rate 4.5% among 410,000 | AID 1259415; in the data active = activity change below about -60%; inconclusive = no clear call, values can overlap the other calls; inactive = above about -39%
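Cell-based, HFFs, 1000 cells/well, 16 h 37C; cpds in DMSO + HCMV-luc, MOI 1 PFU/cell; 72 h 37C; OneGlo luminescence after 5 min RT; norm. to buffer vs Salinomycin 10uM.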
Lassa entry inh: Lassa virus entry inhibition | Lassa virus pseudotype entry inhibition, cell reporter | Potency, µM (doses to about 37.9 µM), actives largely listed as inhibitors | hit rate 1.2% among 300,000; calls by dose curve; tested in HEK293 cells; also: nearly all actives have a fitted effect of over 50% in size
Pf growth 48h: inhibits P. falciparum growth in the first generation, 48 h; P. falciparum luciferase growth in erythrocytes, 48 h; Potency, µM (doses to about 28.7 µM), hits mostly inhibitors; hit rate 5.9% among 310,000; AID 504832
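Read-out is firefly luciferase luminescence from an integrated reporter in P. falciparum, so falling signal marks reduced parasite growth. Infected erythrocytes were at 2% hematocrit and 0.1% parasitemia (final) in Albumax-supplemented RPMI 1640.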
MARV entry inh: inhibitors of Marburg virus binding or cell entry; Potency, µM (series often up to 37.8 µM), actives largely listed as inhibitors; hit rate 1.8% among 300,000; Marburg virus pseudotyped entry inhibition, cell reporter; calls by dose curve; tested in HEK293 cells
HCV inhibitor: inhibitors of hepatitis C virus infection; Huh7.5.1 HCVcc-Cre infection, luciferase reporter, 44 h; hit rate 3.4% among 340,000; AID 651820; Potency, µM (titrated, usually from 41.8 µM), most hits filed as inhibitors
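Reporter virus HCVcc-Cre (~0.5 moi) infects cells exposed to compound; seeding density 1,000 cells/well with 4 h settling beforehand. Luminescence, 15 sec read, taken 44 h post-infection following a 15 min RT substrate incubation.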
Pf growth 96h: inhibits malaria parasite growth, 96 h; P. falciparum luciferase reporter growth, 96 h; Potency, µM (highest dose often 28.7 µM), most hits filed as inhibitors; hit rate 6.9% among 320,000
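Infected RBCs, 2% Hct / 0.05% parasitemia final; luciferase-reporter P. falciparum; cpd 96 h, 37 C, 5% CO2; luciferase detection reagent; luminescence.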
Hits are given with their value; – = inactive; ? = inconclusive; · = no result shown; + = active, no number. Unless noted, calls follow the shape of the dose curve; as a rule, active = well fitted inhibition curve with a large enough effect; inconclusive = small, poorly fitted or top-dose-only effect, or another doubt; inactive = no such curve, though single readings can be large or run the other way.

SMILES	HCMV inh	Lassa entry inh	Pf growth 48h	MARV entry inh	HCV inhibitor	Pf growth 96h
Nc1c(S(=O)(=O)O)cc(NC(=O)c2ccccc2)c2c1C(=O)c1ccccc1C2=O	·	·	–	·	–	–
CC1CC2C(C(O)CC3(C)C2CCC3(O)C(=O)CO)C2(C)C=CC(=O)C=C12 (stereo not drawn)	–	–	·	–	–	·
CCOc1ccc(N(C(=O)CNC(=O)c2cccs2)C(C(=O)NCC2CCCO2)c2ccc(OC)c(OC)c2)cc1 (stereo not drawn)	?	–	9.28µM	–	–	–
Cc1nn(C(C)C(=O)N2CCc3ccccc32)c(C)c1[N+](=O)[O-] (stereo not drawn)	–	–	?	–	–	5.2µM
CC1=C(C(N)=O)C(c2ccco2)C(C(N)=O)=C(C)N1	–	?	–	–	–	–
COCCNc1nnc(SCC(=O)NNC(=O)c2ccccc2)s1	–	–	–	–	–	–
COc1ccc(CNC(=O)CN(CC2CCCO2)C(=O)CNS(=O)(=O)c2ccc(F)cc2)cc1 (stereo not drawn)	–	–	–	–	–	10µM
CC1(C)Cc2c(C#N)c(N3CCCC3)nc(-c3ccco3)c2CO1	–	·	·	–	·	?
COc1ccc(-n2c(SCC(=O)Nc3cc(C)cc(C)c3)nc3c(oc4ccccc43)c2=O)cc1	–	·	·	–	·	·
COC(=O)C1=C(C)N(Cc2cccc(C(F)(F)F)c2)C(=NCc2ccc(OC)cc2)NC1c1cccc(C(F)(F)F)c1 (stereo not drawn)	-99	·	·	·	·	·
Cc1cc2c(c(CO)c1CCO)C(=O)[C@@H](C)[C@@H]2O	–	·	·	·	–	·
C[C@@H]1CCCCO[C@@H](CN(C)Cc2ccc3c(c2)OCO3)[C@@H](C)CN([C@H](C)CO)C(=O)c2cc(NS(=O)(=O)c3ccccc3)ccc2O1	-69	·	·	·	·	·
CCN1CCN(c2csc3ccc(C)cc3c2=O)CC1	–	–	·	·	·	·
CCN(Cc1ccccc1)C(=O)Cn1c(=O)n(-c2ccc(Cl)cc2)c(=O)c2c(C)c(C(=O)N(C)C)sc21	–	–	·	·	·	·
CC(C)=CCC[C@](C)(O)C1CC[C@]2(C)C1C(O)CC1[C@@]3(C)CCC(O)C(C)(C)C3C(O[C@@H]3OC(CO)C(O)C(O)C3O[C@@H]3OC(C)C(O)C(O)C3O)C[C@]12C (stereo partly drawn)	–	·	·	·	?	·
Cc1cc(O)c(C(c2ccccc2)N2CCN(c3ccc(F)cc3)CC2)c(=O)n1Cc1ccco1 (stereo not drawn)	–	–	·	·	·	·
CCCN1C(=O)c2ccccc2NC1c1ccc(Cl)c(Cl)c1 (stereo not drawn)	–	·	?	·	?	9.28µM
CCC(=O)N1N=C(c2cccs2)CC1c1ccc(OC)cc1 (stereo not drawn)	–	·	–	·	?	?
CCc1ccc(NC(=O)CC(NCc2cccnc2)C(=O)O)cc1 (stereo not drawn)	–	–	·	–	·	·
COC(=O)C1Cc2ccccc2CN1C(=O)CCl (stereo not drawn)	?	?	?	7.1µM	?	?
CCc1noc(C)c1C(=O)OC(C)C(=O)Nc1ccccc1OC (stereo not drawn)	–	–	?	–	–	–
Cc1ccc(C)c(Cn2c3ccccc3c3cnn(CC(=O)NCc4ccccn4)c(=O)c32)c1	–	·	?	·	–	12µM
CC(=O)N1CCc2cc(S(=O)(=O)Nc3cccc(C(F)(F)F)c3)ccc21	?	?	·	?	12.6µM	–
CC(=O)Nc1cncc(-c2ccccc2N(C)C)n1	–	·	·	·	·	·
CCCN1C(=O)/C(=C/c2ccco2)SC1=Nc1ccc(OC)cc1	·	?	10µM	–	?	?
SMILES	HCMV inh	Lassa entry inh	Pf growth 48h	MARV entry inh	HCV inhibitor	Pf growth 96h
O=C(COc1ccc(Cl)cc1Cl)N/N=C/c1ccc(OC2OC(CO)C(O)C(O)C2O)cc1 (stereo not drawn)	-79	·	–	·	–	–
CCOC(=O)C1=C(COc2ccccc2)NC(=O)NC1c1ccc2ccccc2c1 (stereo not drawn)	–	·	·	·	–	·
C/C(=N\NC(=O)c1cc(C2CC2)nc2ccccc12)c1ccc(O)cc1O	-61	?	?	?	6.3µM	–
CCN1C(=O)C(Cc2nc3ccccc3c(=O)n2-c2ccccc2)c2cc(Br)ccc21 (stereo not drawn)	-70	–	·	?	·	·
O=[N+]([O-])c1ccc(Br)c(CN2CCN(c3ncc(Cc4ccccc4)cn3)CC2)c1	–	·	·	·	·	·
CCOC(=O)C1=C(CN2CCN(C(=O)c3ccco3)CC2)NC(=O)NC1c1ccc(C)cc1 (stereo not drawn)	–	·	13µM	·	–	?
O=C(c1cccc(Cl)c1)c1nn(-c2ccccc2)c(=O)cc1C(F)(F)F	-71.6	–	?	–	–	13.1µM
Cc1ccc(Cl)cc1NC(=O)Cn1cc2c(n1)CCCC2	–	·	·	–	–	2.1µM
CCN(CC)c1ccc(/C=C(\C#N)C(=O)NCc2ccccc2)cc1	·	?	?	–	25µM	–
C[C@H]1[C@@H](NS(=O)(=O)c2cc(Cl)cc(Cl)c2)CC[C@@]23CCCN2C(=O)CCC[C@@H]13	–	·	·	·	·	·
O=C(O)[C@H]1Cc2ccccc2CN1S(=O)(=O)c1ccc(F)cc1	–	·	–	·	–	–
O=C(CN1CCN(Cc2ccccc2)CC1)Nc1cccc(Cl)c1Cl	–	·	·	·	·	·
Nc1nonc1-n1nnc(C(=O)N/N=C/c2ccc(Br)cc2)c1-c1ccc2c(c1)OCO2	+	–	0.21µM	?	–	0.059µM
CCCCNC(=S)N1CCn2cccc2C1c1ccc(F)cc1 (stereo not drawn)	–	13µM	?	6.3µM	–	?
COc1ccccc1N1CCN(C(=O)CCc2nnc3n(C)c(=O)c4sccc4n23)CC1	–	–	·	–	·	·
CCOc1ccccc1NC(=O)c1ccc(F)c(S(=O)(=O)N2CCN(c3ccc(F)cc3)CC2)c1	?	–	·	·	·	·
CCOC(=O)c1c(C(=O)OCC)c(C)n(CCc2ccc(OC)c(OC)c2)c1C	–	–	?	?	–	9.3µM
C=CC[C@H](CC(=O)N(CCO)Cc1ccccc1)C(=O)NC[C@H](OC(=O)[C@@H](CC=C)Cc1ccc(F)cc1)c1ccccc1	–	·	·	·	?	·
CCN(CC)c1ccc(C(=O)OCC(=O)Nc2cc(C)on2)cc1	–	·	–	·	?	–
CCN(CC)CCN1C(=O)c2oc3ccccc3c(=O)c2C1c1ccc(F)cc1 (stereo not drawn)	–	–	2.9µM	–	–	9.3µM
Cc1ccc2c(c1)C1CN(C)CCC1N2Sc1ccccc1[N+](=O)[O-] (stereo not drawn)	–	7.1µM	?	?	–	10µM
CCOc1cc(/C=N/NC(=O)CN2CCCCC2)ccc1OCc1ccccc1	–	–	–	–	?	–
COc1ccc(C)cc1NC(=O)CN1CCN(c2ccccc2F)CC1	–	?	13µM	?	?	–
C=CCn1c(SCCCCCC)nc(O)cc1=O	–	–	–	–	–	6.6µM
Cc1nc2ncccn2c1-c1csc(NCc2ccco2)n1	–	–	?	–	?	–
SMILES	HCMV inh	Lassa entry inh	Pf growth 48h	MARV entry inh	HCV inhibitor	Pf growth 96h
C=CCn1c(SCc2nc3ccccc3[nH]2)nnc1-c1ccc(OC)cc1	?	–	–	–	–	?
COc1cccc(C2NC(=O)NC(O)(C(F)(F)F)C2C(=O)c2cccnc2)c1OC (stereo not drawn)	–	–	?	–	–	·
CCc1ccc(C(=O)COC(=O)c2cc([N+](=O)[O-])ccc2N2CCOCC2)cc1	–	?	?	3.2µM	1µM	?
C[C@H]1O[C@@H](n2cc(F)c(=O)[nH]c2=O)[C@H](O)[C@H]1O	·	–	·	–	·	·
COc1ccc(S[C@]2(c3nc(C)no3)CC(=O)N(c3ccccc3)[C@@H]2c2ccc(OC)cc2)cc1	–	·	·	·	·	·
COc1ccc(CCNc2cc(N3CCN(C(=O)c4ccccc4F)CC3)ccc2[N+](=O)[O-])cc1OC	-97.1	?	?	?	?	–
O=C(NCCCN1CCCC(O)C1)c1cc(COc2ccc(F)cc2F)on1 (stereo not drawn)	–	–	–	–	–	–
CC(=O)Nc1ccc(S(=O)(=O)NC2CCSc3ccccc32)cc1 (stereo not drawn)	–	?	?	10µM	–	?
COc1cccc(C(=O)Nc2ccc(NC(=O)C3CCCCC3C(=O)O)cc2)c1 (stereo not drawn)	–	–	–	–	–	–
COc1cccc(C(=O)Nc2ccc(NC(=O)C3CC=CCC3C(=O)O)cc2)c1 (stereo not drawn)	–	–	–	–	–	12µM
